The results in this text go back to publication PMC7862700, “An all-to-all approach to the identification of sequence-specific readers for epigenetic DNA modifications on cytosine”.

Common to all, as to test: DAPPL (digital affinity profiling via proximity ligation, sequencing); 10 mM Tris-HCl pH 7.5, 50 mM NaCl, 1 mM DTT, 4% glycerol, room temperature, 30 min; GST-TFs on glutathione beads, 16-mer random dsDNA library, 0.1% formaldehyde crosslink after washing; high values mean tight binding
Common to all, as to settings: protein: recombinant; tags: N-terminal GST; dsDNA, one strand shown

In one assay the target is T1, ERF (Homo sapiens, UniProt P50548 1-548).
T1 sequence: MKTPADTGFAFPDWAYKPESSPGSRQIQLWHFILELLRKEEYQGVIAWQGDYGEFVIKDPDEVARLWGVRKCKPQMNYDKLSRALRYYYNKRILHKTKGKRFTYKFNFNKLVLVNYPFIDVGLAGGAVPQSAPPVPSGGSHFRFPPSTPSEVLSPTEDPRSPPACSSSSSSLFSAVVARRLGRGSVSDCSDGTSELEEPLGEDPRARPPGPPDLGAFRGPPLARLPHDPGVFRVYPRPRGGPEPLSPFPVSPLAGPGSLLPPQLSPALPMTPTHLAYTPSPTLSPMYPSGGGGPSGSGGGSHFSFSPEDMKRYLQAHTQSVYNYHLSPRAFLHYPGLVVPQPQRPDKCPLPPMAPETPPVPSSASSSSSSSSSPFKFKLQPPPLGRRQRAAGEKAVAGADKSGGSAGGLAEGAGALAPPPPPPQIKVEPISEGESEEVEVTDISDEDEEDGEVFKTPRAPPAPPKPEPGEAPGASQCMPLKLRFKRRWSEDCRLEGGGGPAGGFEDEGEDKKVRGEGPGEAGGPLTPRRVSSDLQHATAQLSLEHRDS
A digest of the protocol: (§1)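 Binding signal is given per hexamer as its read frequency for a factor divided by its frequency in the tag-only sample. GST-fused human transcription factors were expressed in yeast, captured on glutathione beads, barcoded with DNA and pooled with that sample, then incubated with 200 nmole of a 16-mer random double-stranded DNA library in Tris/NaCl/DTT/glycerol buffer for 30 min at room temperature. The pools were then washed, crosslinked, proximity-ligated, amplified by PCR and sequenced on an Illumina NextSeq500.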

A further assay concerns the target T2, ETV3L (Homo sapiens, UniProt Q6ZN32 1-361).
T2 sequence: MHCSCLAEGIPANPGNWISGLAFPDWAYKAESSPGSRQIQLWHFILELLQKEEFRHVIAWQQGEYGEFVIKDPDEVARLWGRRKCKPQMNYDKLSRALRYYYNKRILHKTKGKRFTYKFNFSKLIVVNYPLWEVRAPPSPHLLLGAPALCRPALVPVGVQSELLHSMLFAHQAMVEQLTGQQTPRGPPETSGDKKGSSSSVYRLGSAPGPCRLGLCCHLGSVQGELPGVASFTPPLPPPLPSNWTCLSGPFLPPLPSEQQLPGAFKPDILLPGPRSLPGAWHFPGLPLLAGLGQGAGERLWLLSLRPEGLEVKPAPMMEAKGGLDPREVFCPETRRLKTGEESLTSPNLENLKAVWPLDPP
A digest of the protocol:
as §1

In the next assay the target is T3, ETS2 (Homo sapiens, UniProt P15036 1-469).
T3 sequence: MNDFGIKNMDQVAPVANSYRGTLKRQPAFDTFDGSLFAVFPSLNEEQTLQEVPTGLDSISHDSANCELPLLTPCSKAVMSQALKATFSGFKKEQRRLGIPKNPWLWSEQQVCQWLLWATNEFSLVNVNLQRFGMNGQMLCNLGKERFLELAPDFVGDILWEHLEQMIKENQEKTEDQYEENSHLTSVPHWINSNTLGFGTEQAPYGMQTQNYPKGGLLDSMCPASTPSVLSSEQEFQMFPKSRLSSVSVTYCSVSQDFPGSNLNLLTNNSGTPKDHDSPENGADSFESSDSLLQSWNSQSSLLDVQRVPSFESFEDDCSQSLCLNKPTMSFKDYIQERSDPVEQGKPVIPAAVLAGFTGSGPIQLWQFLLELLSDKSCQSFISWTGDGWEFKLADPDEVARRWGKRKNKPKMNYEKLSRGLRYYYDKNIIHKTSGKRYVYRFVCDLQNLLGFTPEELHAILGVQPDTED
An outline of the steps:
as §1

For a further assay, the target named is T4, SPDEF (Homo sapiens, UniProt O95238 1-335).
T4 sequence: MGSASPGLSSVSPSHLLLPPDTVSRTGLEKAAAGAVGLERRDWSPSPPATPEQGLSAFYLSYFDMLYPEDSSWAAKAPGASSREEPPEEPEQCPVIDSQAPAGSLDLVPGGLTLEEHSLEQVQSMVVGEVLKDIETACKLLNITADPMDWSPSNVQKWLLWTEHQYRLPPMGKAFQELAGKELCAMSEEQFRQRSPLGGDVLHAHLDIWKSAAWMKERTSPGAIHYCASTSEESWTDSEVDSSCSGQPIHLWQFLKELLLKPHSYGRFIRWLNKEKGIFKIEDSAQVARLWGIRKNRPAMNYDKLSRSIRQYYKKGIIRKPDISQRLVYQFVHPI
A digest of the protocol:
as §1

For another assay, the target named is T5, ETV7 (Homo sapiens, UniProt Q9Y603 1-341).
T5 sequence: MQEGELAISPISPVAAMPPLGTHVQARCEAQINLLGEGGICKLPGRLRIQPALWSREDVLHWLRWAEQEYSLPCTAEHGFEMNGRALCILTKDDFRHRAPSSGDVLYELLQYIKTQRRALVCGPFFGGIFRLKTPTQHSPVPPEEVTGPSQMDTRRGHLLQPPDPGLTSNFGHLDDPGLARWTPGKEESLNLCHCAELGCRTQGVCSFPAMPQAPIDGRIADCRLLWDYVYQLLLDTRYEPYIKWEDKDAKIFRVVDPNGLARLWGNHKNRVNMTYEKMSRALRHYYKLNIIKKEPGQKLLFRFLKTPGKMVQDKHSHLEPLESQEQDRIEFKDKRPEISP
A digest of the protocol: as §1

For another assay, the target named is T6, ELF5 (Homo sapiens, UniProt Q9UKW6-2 1-255).
T6 sequence: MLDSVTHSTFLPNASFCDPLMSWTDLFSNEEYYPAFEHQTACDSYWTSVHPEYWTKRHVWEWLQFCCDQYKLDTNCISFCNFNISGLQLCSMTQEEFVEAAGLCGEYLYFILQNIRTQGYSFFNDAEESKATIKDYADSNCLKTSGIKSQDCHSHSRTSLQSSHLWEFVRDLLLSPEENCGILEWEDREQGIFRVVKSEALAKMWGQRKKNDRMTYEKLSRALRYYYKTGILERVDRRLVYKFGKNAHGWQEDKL
A digest of the protocol: as §1

For a further assay, the target named is T7, ETV3 (Homo sapiens, UniProt P41162-2 1-143).
T7 sequence: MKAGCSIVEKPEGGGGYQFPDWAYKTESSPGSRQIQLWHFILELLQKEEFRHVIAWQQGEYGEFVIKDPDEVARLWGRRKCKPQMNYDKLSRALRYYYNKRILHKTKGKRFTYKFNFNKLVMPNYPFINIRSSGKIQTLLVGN
A digest of the protocol: as §1

The target of the next assay is ETV6 (Homo sapiens, UniProt P41212 1-452). An outline of the steps: as §1
ETV6, sequence (P41212 whole entry): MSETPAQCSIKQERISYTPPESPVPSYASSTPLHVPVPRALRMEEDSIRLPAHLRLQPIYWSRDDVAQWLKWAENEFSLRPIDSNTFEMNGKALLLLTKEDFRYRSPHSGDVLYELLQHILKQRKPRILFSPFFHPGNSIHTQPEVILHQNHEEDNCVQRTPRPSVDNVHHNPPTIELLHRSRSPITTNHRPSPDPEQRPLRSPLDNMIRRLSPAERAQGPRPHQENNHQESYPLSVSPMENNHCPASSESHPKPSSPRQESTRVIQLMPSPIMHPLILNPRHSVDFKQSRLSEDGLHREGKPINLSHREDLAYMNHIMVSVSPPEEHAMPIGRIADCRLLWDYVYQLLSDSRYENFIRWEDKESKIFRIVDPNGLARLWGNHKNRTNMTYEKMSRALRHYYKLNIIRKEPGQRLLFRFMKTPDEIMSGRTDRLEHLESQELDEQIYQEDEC

On to ACGTAT, for which the binding signal is 1.15 fold enrichment (6-mer frequency, TF over GST control) with ERF; 1.28 fold enrichment (6-mer frequency, TF over GST control) with ETV3L; 1.27 fold enrichment (6-mer frequency, TF over GST control) with ETS2; 1.36 fold enrichment (6-mer frequency, TF over GST control) in the assay with SPDEF; 1.25 fold enrichment (6-mer frequency, TF over GST control) with ETV7; 1.16 fold enrichment (6-mer frequency, TF over GST control) in the assay with ELF5. The binding signal in the assay with ETV3 is 1.26 fold enrichment (6-mer frequency, TF over GST control); with ETV6 it was 1.22 fold enrichment (6-mer frequency, TF over GST control).
On to GTACTT, for which the binding signal with ERF was 1.64 fold enrichment (6-mer frequency, TF over GST control); in the assay with ETV3L it was 1.87 fold enrichment (6-mer frequency, TF over GST control); in the assay with ETS2 it was 2.02 fold enrichment (6-mer frequency, TF over GST control); with SPDEF, 2.57 fold enrichment (6-mer frequency, TF over GST control); in the assay with ETV7 it was 2.11 fold enrichment (6-mer frequency, TF over GST control); with ELF5 it was 2.51 fold enrichment (6-mer frequency, TF over GST control). For the same sequence, the binding signal in the assay with ETV3 is 1.97 fold enrichment (6-mer frequency, TF over GST control); in the assay with ETV6 it was 2.47 fold enrichment (6-mer frequency, TF over GST control).
For TAACGC, the binding signal is 1.06 fold enrichment (6-mer frequency, TF over GST control) with ERF; 1.18 fold enrichment (6-mer frequency, TF over GST control) in the assay with ETV3L; 1.15 fold enrichment (6-mer frequency, TF over GST control) with ETS2; 1.15 fold enrichment (6-mer frequency, TF over GST control) with SPDEF; 1.01 fold enrichment (6-mer frequency, TF over GST control) with ETV7; 1.13 fold enrichment (6-mer frequency, TF over GST control) with ELF5. Also, the binding signal with ETV3 was 1.2 fold enrichment (6-mer frequency, TF over GST control); with ETV6, 1.17 fold enrichment (6-mer frequency, TF over GST control).
TCGCCC: the binding signal with ERF is 1.32 fold enrichment (6-mer frequency, TF over GST control); in the assay with ETV3L, 1.34 fold enrichment (6-mer frequency, TF over GST control); in the assay with ETS2 it was 1.23 fold enrichment (6-mer frequency, TF over GST control); with SPDEF, 1.25 fold enrichment (6-mer frequency, TF over GST control); in the assay with ETV7 it was 1.27 fold enrichment (6-mer frequency, TF over GST control); with ELF5, 1.14 fold enrichment (6-mer frequency, TF over GST control). The binding signal with ETV3 is 1.21 fold enrichment (6-mer frequency, TF over GST control); with ETV6, 1.23 fold enrichment (6-mer frequency, TF over GST control).
CTAGCA: the binding signal in the assay with ERF was 1.21 fold enrichment (6-mer frequency, TF over GST control); with ETV3L, 1.28 fold enrichment (6-mer frequency, TF over GST control); in the assay with ETS2, 1.18 fold enrichment (6-mer frequency, TF over GST control); with SPDEF, 1.16 fold enrichment (6-mer frequency, TF over GST control); in the assay with ETV7, 1.33 fold enrichment (6-mer frequency, TF over GST control); with ELF5, 1.12 fold enrichment (6-mer frequency, TF over GST control). For the same sequence, the binding signal was 1.18 fold enrichment (6-mer frequency, TF over GST control) in the assay with ETV3 and 1.18 fold enrichment (6-mer frequency, TF over GST control) in the assay with ETV6.
Regarding TCTTCC, the binding signal with ERF is 2.26 fold enrichment (6-mer frequency, TF over GST control); in the assay with ETV3L, 2.66 fold enrichment (6-mer frequency, TF over GST control); with ETS2, 2.8 fold enrichment (6-mer frequency, TF over GST control); in the assay with SPDEF, 2.45 fold enrichment (6-mer frequency, TF over GST control); with ETV7, 2.35 fold enrichment (6-mer frequency, TF over GST control); in the assay with ELF5, 4.14 fold enrichment (6-mer frequency, TF over GST control). Further, the binding signal was 2.74 fold enrichment (6-mer frequency, TF over GST control) with ETV3 and 2.8 fold enrichment (6-mer frequency, TF over GST control) in the assay with ETV6.
On to TACCAC, for which the binding signal with ERF is 1.21 fold enrichment (6-mer frequency, TF over GST control); in the assay with ETV3L it was 1.26 fold enrichment (6-mer frequency, TF over GST control); with ETS2, 1.27 fold enrichment (6-mer frequency, TF over GST control); in the assay with SPDEF, 1.16 fold enrichment (6-mer frequency, TF over GST control); with ETV7, 1.15 fold enrichment (6-mer frequency, TF over GST control); in the assay with ELF5, 1.29 fold enrichment (6-mer frequency, TF over GST control). The binding signal is 1.2 fold enrichment (6-mer frequency, TF over GST control) with ETV3 and 1.21 fold enrichment (6-mer frequency, TF over GST control) in the assay with ETV6.
As for ACTTCG, the binding signal in the assay with ERF was 1.52 fold enrichment (6-mer frequency, TF over GST control); in the assay with ETV3L, 1.27 fold enrichment (6-mer frequency, TF over GST control); in the assay with ETS2, 1.36 fold enrichment (6-mer frequency, TF over GST control); with SPDEF, 1.3 fold enrichment (6-mer frequency, TF over GST control); with ETV7, 1.26 fold enrichment (6-mer frequency, TF over GST control); with ELF5, 1.32 fold enrichment (6-mer frequency, TF over GST control). Besides, the binding signal was 1.42 fold enrichment (6-mer frequency, TF over GST control) in the assay with ETV3 and 1.36 fold enrichment (6-mer frequency, TF over GST control) with ETV6.
